Only some compounds are listed: those with a hit (about 7.5% of all), similar ones and a draw of the others.
NPC1 promoter act – activators of NPC1 promoter; Huh7 NPC1 promoter luciferase reporter, 24 h; Potency, µM (doses to about 9.22 µM), without a hit: at the top dose activation, usual class: activators; 320,000 tested, 2.4% active; AID 485313; also: % of control where 0% means no effect; nearly all actives have a fitted effect of over 60% in size
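Compounds in DMSO were transferred onto Huh7 NPC1-luciferase reporter cells pre-incubated 2 h; after 24 h at 37 °C, Amplite reagent was dispensed and luminescence recorded 10 min later.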
Rab9 prom act – activates the Rab9 promoter | Huh7 Rab9 promoter-luciferase reporter, luminescence, 24 h | Potency, µM (series often up to 9.22 µM), for inactives: at the highest dose activation, negative = inhibition, actives largely listed as activators | 320,000 tested, 2.8% active | AID 485297; also: % of control where 0% means no effect; nearly all actives have a fitted effect of over 60% in size
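Using Huh7 cells stably transfected with Rab9 promoter–luciferase, compounds were incubated 24 h at 37 °C, 5% CO2; luciferase luminescence was read 10 min after reagent addition.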
ELG1 genotoxic – genotoxicity induction in ELG1-luciferase HEK293T cells | HEK293T ELG1-luciferase reporter, luminescence, 16 h | Potency, µM (top dose mostly 46 µM), for inactives: at the top dose activity change, positive = activation, actives largely listed as activators | 330,000 tested, 1.3% active | AID 504466; also: % of control where 0% means no effect; nearly all actives have a fitted effect of over 60% in size
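Reporter readout depends on ELG1 protein level, which increases with genetic stress. After 16 hr compound exposure at 37 °C, luciferase activity was quantified using ONE-Glo.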
SMN2 splice enh – SMN2 splice variant enhancement; HEK293 SMN2-luciferase splicing reporter, luminescence, 30-36 h; Potency, µM (doses to about 46.1 µM), without a hit: at the highest dose activity change, positive = activation, most hits filed as activators; 210,000 tested, 2.8% active; also: % of control where 0% means no effect; nearly all actives have a fitted effect of over 55% in size
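HEK293 cells carry an SMN2 […]–luciferase reporter in which exon 7 inclusion puts luciferase in frame. Cells were plated 10-12 h before compound addition, then incubated 30-36 h at 37C. ONE-Glo luminescence was read; sodium butyrate at 4.5 mM final served as control.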
FLuc modulator – counter-screen for miR-21 project: firefly luciferase inhibitors or activators; P08659; purified FLuc, Km substrates, luminescence inhibition; Potency, µM (top dose mostly 57.5 µM), for inactives: top-dose activity change, negative = inhibition, usual class: inhibitors; 360,000 tested, 6.9% active; AID 588342;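 also: plate controls were vehicle for no effect and reference inhibitor for full effect; nearly all actives have a fitted effect of over 55% in size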
Target sequence (P08659 whole entry, looked up): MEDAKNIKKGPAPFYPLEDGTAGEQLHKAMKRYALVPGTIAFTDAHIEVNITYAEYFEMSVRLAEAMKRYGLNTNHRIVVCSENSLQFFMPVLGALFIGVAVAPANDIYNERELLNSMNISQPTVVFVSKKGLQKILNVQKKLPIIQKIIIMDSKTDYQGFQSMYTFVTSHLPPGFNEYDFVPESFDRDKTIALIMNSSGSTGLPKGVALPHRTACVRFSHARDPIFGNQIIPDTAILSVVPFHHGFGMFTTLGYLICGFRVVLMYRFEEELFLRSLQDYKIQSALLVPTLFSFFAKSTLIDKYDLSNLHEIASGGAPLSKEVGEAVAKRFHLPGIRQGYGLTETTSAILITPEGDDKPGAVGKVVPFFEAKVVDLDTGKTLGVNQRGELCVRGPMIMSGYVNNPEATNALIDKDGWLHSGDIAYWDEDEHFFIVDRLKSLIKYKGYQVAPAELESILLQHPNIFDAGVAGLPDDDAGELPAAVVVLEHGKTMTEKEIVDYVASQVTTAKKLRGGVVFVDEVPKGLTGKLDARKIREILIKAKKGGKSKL
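Purified P. pyralis luciferase (10nM final) with 10uM D-luciferin and 10uM ATP (Km levels) in 50mM Tris acetate pH 7.5, 10mM Mg acetate, 0.01% Tween-20, 0.05% BSA; qHTS 6-point titration, ~60 µM downward; luminescence read.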
Numbers without * were called inactive; ? = inconclusive; / = not tested or not shown. Calls follow the shape of the dose curve; as a rule, active = well fitted curve in the direction sought with a large enough effect; inconclusive = small, poorly fitted or top-dose-only effect, or another doubt; inactive = no such curve, though single readings can be large; an effect the other way counts as inactive or inconclusive. Potency is read from the fitted curve at half-maximal effect.

SMILES | NPC1 promoter act | Rab9 prom act | ELG1 genotoxic | SMN2 splice enh | FLuc modulator
CN(C)c1ccc(/C=N/NC(=O)c2ccc3c(c2)OCO3)cc1 | ? | ? | ? | / | 8.5µM*
CC(Sc1nc2ccccc2n1C)C(=O)Nc1ccc(N2CCOCC2)cc1 (stereo not given) | -1% | -2% | 21% | -17% | 17µM*
N#Cc1cn(CC(=O)NCC2CCCO2)c2ccccc12 (stereo not given) | -4% | -5% | 1% | -20% | 7%
COC(=O)c1ccc(C(NC(=O)OCc2ccccc2)/C(C)=C/[C@@H](C)C(=O)NCc2ccc(-c3ccccc3)cc2)cc1 (stereo not given in full) | -2% | -6% | 0% | -10% | 7%
CCOC(=O)c1ccc(NC(=O)CCc2c(C)nc3nc[nH]n3c2=O)cc1 | / | / | / | 1% | 27µM*
CC(C)(C)c1nnc(NC(=O)c2ccc(Cl)nc2)s1 | 23% | 4.5µM* | 16% | / | ?
O=C(NCc1csc(-c2ccccc2)n1)c1cc(F)cc2c1OCOC2 | ? | ? | 19% | / | 19µM*
O=C(NCCC1=CCCCC1)NC1CCCCC1 | 1.4µM* | 0.79µM* | ? | 7.1µM* | 6.7µM*
Fc1ccccc1OCCSc1nnnn1-c1ccccc1 | 2.5µM* | ? | 10µM* | 3.2µM* | 3µM*
Cc1ccc(NC(=O)Nc2ccc3c(c2)CCC3)c(C)c1 | -2% | 8% | 8% | / | 4%
CCCCN(C(=O)CCC(=O)Nc1cc(C)on1)C(C(=O)NC(C)(C)C)c1cccc(OC)c1OC (stereo not given) | -3% | -1% | -5% | -13% | -2%
COc1cccc(-c2cc(C(=O)NCc3ccco3)c3ccccc3n2)c1 | 9% | 1% | -11% | / | 21µM*
Cc1nc2nc(-c3ccco3)nn2c(C)c1Cl | 10% | 0% | -1% | 35µM* | -19%
O=c1ccc2cc(S(=O)(=O)N3CCOCC3)ccc2o1 | -4% | 2% | 0% | 7.9µM* | 9%
O=C1S/C(=C/c2ccc(N3CCOCC3)o2)C(=O)N1Cc1ccc(F)cc1 | 0% | -4% | 1% | -17% | ?
O=C(Nc1ccc(Cc2ccncc2)cc1)c1ccco1 | ? | ? | 16% | 19% | 19µM*
CCc1ccc2occ(CC(=O)Nc3c(C(=O)c4ccc(F)cc4)oc4ccccc34)c2c1 | / | / | / | 2% | -5%
C=CCSc1nc(N)c2c(C)c(C)sc2n1 | 18% | 24% | ? | -5% | 12µM*
COc1ccccc1C(=O)Nc1nnc(-c2ccco2)s1 | 0% | ? | 1.6µM* | 11µM* | 2.7µM*
C(=C\c1ccccc1)/C=N/N1CCN(c2ccccn2)CC1 | ? | ? | 4.1µM* | ? | 12µM*
Oc1ccc(N=Nc2cccc(C(F)(F)F)c2)cc1C=Nc1ccc(N2CCOCC2)cc1 | 18% | 29% | 15% | -63% | -2%
O=C1NCCN/C1=C\C(=O)c1ccc(Br)cc1 | 1.3µM* | 1.3µM* | 10µM* | / | 9.5µM*
COc1cc(C(=O)COC(=O)c2ccco2)cc(OC)c1OC | / | / | 11% | / | /
Cc1ccc2c(c1)/C(=N/O)CCS2 | 0% | -3% | -1% | -13% | -1%
COc1ccc(N=C2C(=Nc3ccc(OC)cc3)N(c3ccc(OC)cc3)C(=S)N2C(=O)c2ccc(OC)cc2)cc1 | 0% | 3% | 0% | 4% | ?
SMILES | NPC1 promoter act | Rab9 prom act | ELG1 genotoxic | SMN2 splice enh | FLuc modulator
CC1CCN(C(=O)c2cc(-c3cccc(Cl)c3)on2)CC1 | / | / | / | ? | 24µM*
Cc1cc(N/N=C/c2cccc(F)c2)nc(NCc2ccccc2)n1 | 1% | 4% | -1% | / | 12µM*
CC(C)CC(=O)N1CCN(S(=O)(=O)c2ccc(C3CCCCC3)cc2)CC1 | -13% | -17% | 0% | / | 3%
CC(=O)c1cccc(NC(=O)/C=C/c2ccc([N+](=O)[O-])s2)c1 | -35% | -36% | 2.9µM* | -82% | -2%
COc1cc(/C=N\NC(=O)C2COc3ccccc3O2)cc(OC)c1O (stereo not given) | -6% | -1% | 6% | / | -4%
CC1Cc2ccccc2N1C(=O)COC(=O)C1(c2ccccc2F)CCCC1 (stereo not given) | -2% | 0% | -10% | -13% | 0%
Cn1cccc1C(=O)Nc1nc(-c2ccccn2)cs1 | 2µM* | 1.8µM* | 16% | 25% | 8.5µM*
CCN(CC)c1ccc(C(=S)NC2CCCCC2)cc1 | 11% | 15% | ? | ? | 15µM*
O=C(/C=C/c1ccccc1)Nc1ccc(CN2CCOCC2)cc1 | 18% | ? | 17% | 29% | 12µM*
O=C(Nc1nnc(S(=O)(=O)N2CCCC2)s1)c1cccc([N+](=O)[O-])c1 | 25% | 22% | 7% | / | 15µM*
O=C(NCc1ccccn1)c1cc(-c2ccccc2)nc2ccccc12 | -2% | 1% | -2% | -5% | 17µM*
CC(C)C1Nc2ccc(S(=O)(=O)N3CCOCC3)cc2NC1=O (stereo not given) | -2% | 1% | 1% | -2% | -1%
O=C(O)c1ccc2c(c1)C(=O)N(CCc1ccccc1)C2=O | 3% | 3% | 0% | / | -3%
COc1ccc(C(=O)OC2CCN(c3ncc(C(F)(F)F)cc3Cl)CC2)cc1 | -4% | -1% | -1% | -30% | ?
CCOc1ccc(-c2nnn(CC(=O)NCc3ccc4c(c3)OCO4)n2)cc1 | -1% | 3% | 2% | 9% | -1%
CC(C)Oc1ccc(C(=O)N/N=C/c2ccc(-c3ccc(S(=O)(=O)Nc4ncccn4)cc3)o2)cc1 | 7% | 10% | -1% | 7% | 27µM*
Cc1cccc(C(=O)Nc2oc(-c3ccccc3)cc2C#N)c1 | 0% | 6% | -3% | -14% | -12%
CCCCN(C)CCCNC(=O)c1cccc(N2CCCC2=O)c1 | 4% | -2% | -2% | 3% | 2%
CCOC(=O)c1cc(-c2ccccc2)sc1NC(=O)C(C)(C)C | 0% | -6% | 3% | -25% | 0%
O=C(Nc1cccc(-c2nc3ccccc3[nH]2)c1)c1ccccc1F | / | / | / | -18% | 11µM*
CC1(C)Cc2c(sc(NC(=O)c3ccc(Br)o3)c2C#N)CO1 | 2.5µM* | 3.5µM* | 22% | 13µM* | 2.4µM*
